Screens: PubChem, National Center for Advancing Translational Sciences (NCATS)
KDM4E inh: JMJD2E (human) inhibition; B2RXH2; JMJD2E catalytic domain, FDH-coupled NADH fluorescence (FDH is formaldehyde dehydrogenase); Potency, µM (series often up to 57.1 µM), most hits filed as inhibitors; 230,000 compounds, 1.6% hits; AID 2147; also: nearly all actives have a fitted effect of over 50% in size
ALDH1A1 inh: blocks purified human ALDH1A1 activity | P00352 | 220,000 compounds, 7.3% hits | Potency, µM (top dose mostly 75.3 µM), actives largely listed as inhibitors | Purified ALDH1A1, NADH fluorescence, propionaldehyde substrate
Target sequence (P00352 whole entry, looked up): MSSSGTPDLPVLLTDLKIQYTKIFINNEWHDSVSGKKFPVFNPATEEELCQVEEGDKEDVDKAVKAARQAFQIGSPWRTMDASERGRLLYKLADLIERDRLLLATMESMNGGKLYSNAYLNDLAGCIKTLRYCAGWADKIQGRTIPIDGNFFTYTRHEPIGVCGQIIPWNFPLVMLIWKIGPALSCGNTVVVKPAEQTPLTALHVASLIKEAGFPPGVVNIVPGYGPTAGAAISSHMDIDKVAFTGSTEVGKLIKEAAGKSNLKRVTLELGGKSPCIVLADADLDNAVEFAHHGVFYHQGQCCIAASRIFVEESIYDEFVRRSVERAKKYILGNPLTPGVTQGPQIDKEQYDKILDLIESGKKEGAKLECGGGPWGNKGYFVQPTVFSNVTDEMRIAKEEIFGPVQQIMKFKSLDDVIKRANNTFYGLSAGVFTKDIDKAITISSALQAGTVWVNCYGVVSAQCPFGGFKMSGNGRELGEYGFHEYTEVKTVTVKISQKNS
HPGD block: inhibitors of human 15-hydroxyprostaglandin dehydrogenase (HPGD). P15428. purified HPGD, NADH fluorescence kinetic, PGE2 substrate. Potency, µM, actives largely listed as inhibitors. 150,000 compounds, 4.3% hits
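20 nM HPGD preincubated 15 min at room temperature with compound in 50 mM Tris-HCl pH 8, 0.01% Tween 20. Started with 1 mM NAD+ and 30 uM prostaglandin E2; NADH fluorescence (360/450 nm) read 5 times over 30-s intervals, last minus first.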
PNC assembly inh: inhibitors of perinucleolar compartment assembly | PC3M PTB-GFP, PNC prevalence imaging, 16 h; hits give low values | activity change (PNC), negative = inhibition, % at 10 µM | 140,000 compounds, 3.1% hits | AID 2417;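 active = readout at or below -70, meaning at least 70% loss of cells showing the perinucleolar compartment, a nuclear body marking cancer cells; inconclusive = readout between -30 and a set limit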
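Read-out is percentage of cells bearing a perinucleolar compartment, from automated 20x imaging of fixed, Hoechst-stained PC3M PTB-GFP cells. Cells were seeded 4 h, then exposed 16 h to compound (23 nl of library stock) in duplicate plates.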
Numbers stand for hits; . = inactive; ? = inconclusive; / = no result given; [ ] = remark or other dose. The list is not random: actives were taken first. Their share in the collection is about 11%. Unless noted, calls follow the shape of the dose curve; as a rule, active = well fitted inhibition curve with a large enough effect (not every such curve was filed as active); inconclusive = small, poorly fitted or top-dose-only effect, or another doubt; inactive = no such curve, though single readings can be large or run the other way.

SMILES | KDM4E inh | ALDH1A1 inh | HPGD block | PNC assembly inh
O=C(c1cccc(NS(=O)(=O)c2ccc(F)c(F)c2)c1)N1CCN(Cc2ccccc2)CC1 | . | ? | . | ?
CSc1ccccc1NC(=O)CN(Cc1ccccc1)S(C)(=O)=O | . | . | . | .
COc1ccc(/C=N/NC(=O)CNc2c(Br)cc(C)cc2Br)c(C(=O)O)c1OC | . | 7.1µM | / | /
Cc1cnc(CNc2ncncc2-c2ccccc2C)cn1 | / | . | / | /
CC(C)OCCCN1CN(S(=O)(=O)c2ccc(Cl)cc2)c2nc3ccccc3nc21 | ? | 28µM | . | .
S=c1[nH]nc(-c2ccc3ccccc3n2)n1Cc1ccccc1 | . | . | 11.2µM | .
O=C1c2ccccc2C(O)(Cc2ccccc2)N1C1CCCCC1 (configuration not stated) | . | 22.4µM | . | ?
Oc1cc(CN2COc3ccccc32)c(O)cc1CNC1CCCCC1 | / | .[13.5 µM] | 1.6µM | /
Cc1cc(C)c2cc(CN(Cc3ccc4c(c3)OCO4)Cc3nnnn3Cc3ccco3)c(=O)[nH]c2c1 | ? | 4.5µM | . | .
O=C(C1CCN(S(=O)(=O)c2cnc[nH]2)CC1)N(CCc1ccccc1)Cc1ccccc1 | . | . | / | /
O=C1CC(Cc2ccccc2)C(=O)N1CCc1ccc2c(c1)OCO2 (configuration not stated) | . | 18µM | . | .
O=C(CSC1=NCCN1)Nc1ccccc1 | / | .[13.5 µM] | . | /
Cc1csc2ncc(C(=O)NCc3ccco3)c(=O)n12 | ? | ? | ? | -100
CCc1ccc(OCC(=O)NCc2ccco2)c(Br)c1 | . | ? | 35µM | .
COc1ccccc1Nc1nccc(N(C)C)c1C#N | . | . | / | /
CCOc1ccc(NC(=O)CCN2CCN(S(=O)(=O)c3ccc(OC)cc3)CC2)cc1 | . | . | . | .
[O-]c1c[n+](-c2ccccc2)no1 | . | / | / | /
Oc1oc(-c2ccccc2)nc1C=Nc1ccccc1 | . | ? | . | .
CC(NC(=O)c1ccc(OC2CCN(C(=O)c3cccnc3)CC2)cc1)C1CC1 (configuration not stated) | . | ? | / | /
COc1ccc(CNC(=O)CN(c2ccc(OC)cc2)S(=O)(=O)c2c(C)nn(C)c2C)cc1 | . | . | . | .
Cc1cc(C)nc(N(C#N)Cc2ccccc2Cl)n1 | . | 14µM | . | .
COc1ccc(Cn2nnnc2CN2CCC(O)(c3ccccc3F)CC2)cc1 | . | 8.9µM | / | /
Cc1ccc(C(=O)CCNc2ccc(F)c(Cl)c2)o1 | . | 14µM | . | .
O=C(NCc1nc2ccccc2[nH]1)c1cccs1 | . | . | . | -87
CCOc1ccc(N2C(=O)CC(N)C2=O)cc1 (configuration not stated) | . | 1.1µM | 40µM | ?
SMILES | KDM4E inh | ALDH1A1 inh | HPGD block | PNC assembly inh
Cc1cc2oc(=O)cc(Cn3ncc(Cl)c(Cl)c3=O)c2cc1Cl | . | 0.0794µM | / | /
COc1ccc(CSc2nncn2N)cc1[N+](=O)[O-] | . | ? | . | -89.1
Nc1nc(NC(=O)c2ccco2)nn1-c1ccccc1 | . | . | . | -90
O=C1OC(c2ccccc2)c2ccc3ccccc3c21 (configuration not stated) | ? | ? | . | .
C#CCOCCOCCOCCNc1nc(N2CCN(C(=O)[C@H](CCC(=O)O)n3cc(C(N)CO)nn3)CC2)nc(N2CCN(C(=O)[C@H](CCC(=O)O)n3cc(C(N)[C@H](C)CC)nn3)CC2)n1 (some centres not stated) | . | . | / | /
Cc1[nH]n(-c2ccccc2)c(=O)c1C(C[N+](=O)[O-])c1ccc(Cl)cc1 (configuration not stated) | ? | 20µM | 28µM | .
CCOC(=O)N1CCC(N2C(=O)c3ccc(C(=O)O)cc3C2=O)CC1 | . | . | . | .
COCCCNC(=O)c1ccc(N(C)S(C)(=O)=O)cc1 | . | . | . | ?
O=c1nc2ccccc2c2n1C[C@H](CN1CCN(c3ccccc3)CC1)N2 | ? | . | ? | /
CCOCC(=O)Nc1ccc2c(c1)OCCO2 | . | ? | 14µM | ?
CCOC(=O)c1c(NC(=O)CSc2nnc(-c3cccnc3)o2)sc2c1CCC2 | . | . | . | -100
CCN(CC)c1ccc(C(=O)O)cc1 | ? | . | . | .
CCOc1ccc(C(=O)c2ccc(O)c(O)c2O)cc1 | 14.1µM | 9.46µM | ? | /
O=C(c1ccco1)N1CCN(S(=O)(=O)c2cccs2)CC1 | . | . | . | .
CC1CCC(C(=O)NC(C(=O)N2CCc3ccccc3C2)C(C)C)CC1 (configuration not stated) | . | . | . | .
NC(=O)/C(=N\OC(=O)c1ccco1)c1nc(-c2ccc(Br)cc2)cs1 | ? | 12.6µM | 12.6µM | .
Cc1ccc(NC(=O)c2ccccc2-c2ccccc2C(=O)O)cc1 | . | . | . | ?
CSc1nc(Cl)cc(Nc2ccc(O)cc2)n1 | . | . | / | /
CC(C)(C)C(=O)Nc1nc(=S)ss1 | . | 5.6µM | 32µM | .
CC(C)(C)NC(=O)c1ccc2c(c1)C(=O)N(C1CCCCC1)C2=O | . | 2.82µM | . | .
CC(C)(C)OC(=O)N1CCC(c2cc(=O)n3[nH]c(-c4ccc(Cl)cc4)cc3n2)CC1 | . | . | . | -84
COc1ccc(C2CC(c3ccc(Br)cc3)=NN2C(=O)c2cccnc2)cc1 (configuration not stated) | . | . | . | .
COC(=O)C/C=C/[C@@H](C)[C@@H](/C=N/O[C@@H](C)c1cn([C@H](CO)Cc2ccccc2)nn1)NS(=O)(=O)c1ccc(C)cc1 | . | 18µM | . | .
CCOc1cc(/C=C2\N=C(SC)SC2=O)cc([N+](=O)[O-])c1OC(C)=O | . | 28µM | 16µM | .
COC(=O)C1=C(C)NC(=S)NC1c1ccc(-c2cc(Cl)ccc2Cl)o1 (configuration not stated) | . | / | / | /
SMILES | KDM4E inh | ALDH1A1 inh | HPGD block | PNC assembly inh
Cc1ccc(NC2=C(NC(=O)c3ccccc3)C(=O)c3ccccc3C2=O)cc1Cl | . | 20µM | 20µM | .
COc1ccccc1NC(=O)OCC#CCOC(=O)Nc1ccccc1OC | . | / | / | /
CN(C)C=NC(=O)c1cn(-c2ccc(F)cc2)c(=O)c2ccccc12 | . | . | / | /
CCOc1ccc(NC(=O)CSc2nc3cccnc3n2CCOC)cc1 | . | 28µM | . | .
Cc1nc2c(C(=O)O)cnn2c(C)c1Cc1ccccc1F | ? | ? | ? | .
CCCCCC(=O)/C=C/[C@@H]1[C@@H](C/C=C\CCCC(=O)O)[C@@H](O)C[C@H]1O | . | . | . | /
CCOc1ccc(Oc2c(/C=N/NC(=O)COc3ccccc3OC)c(C)nn2-c2ccccc2)cc1 | . | ? | . | ?
O=c1[nH]c(=S)[nH]cc1Oc1ccc(Cl)cc1Cl | . | / | / | /
COC(=O)c1cn(NC(=O)c2ccc([N+](=O)[O-])cc2Cl)c(=O)c2ccccc12 | . | . | / | /
